Measured values as given in PubChem BioAssay (NCATS).
Results filed as inconclusive are left out. The source made the active and inactive calls. Calls follow the shape of the dose curve; as a rule, active = well fitted curve in the direction sought with a large enough effect; inconclusive = small, poorly fitted or top-dose-only effect, or another doubt; inactive = no such curve, though single readings can be large; an effect the other way counts as inactive or inconclusive.

Tests used:
[1] = target: Glutathione peroxidase 1 (Homo sapiens) (UniProt P07203); experiment: Primary qHTS Assay for Inhibitors of Recombinant Selenoprotein Glutathione Peroxidase 1 (GPX1) (AID 1845191); also: nearly all actives have a fitted effect of over 65% in size; as to activity, negative = inhibition: % is scaled to controls: 0 for no effect and ±100 for the full control effect
Procedure, shortened: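 NADPH consumption tracked by fluorescence at 340/450 nm between t=0 and t=15 min, room temperature. Final mix: 10 nM GPX1, 100 nM glutathione reductase, 1 mM GSH, 0.5 mM NADPH, 0.5 mM cumene hydroperoxide, 0.01% BSA; 30 min compound–enzyme preincubation.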

[2] = target: Phospholipid hydroperoxide glutathione peroxidase GPX4 (Homo sapiens) (UniProt P36969); experiment: Primary qHTS Assay for Inhibitors of Recombinant Selenoprotein Glutathione Peroxidase 4 (GPX4) (AID 1845192); also: nearly all actives have a fitted effect of over 65% in size; as to activity change, negative = inhibition: series mostly up to about 50 µM; % is scaled to controls: 0 for no effect and ±100 for the full control effect
Procedure, shortened: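 NADPH consumption followed by fluorescence at 340/450 nm, t=0 and after 15 min at room temperature. Reaction started with cumene hydroperoxide (0.5 mM final) after 30 min compound–GPX4 preincubation; final 200 nM GPX4, 100 nM GR, 1 mM GSH, 0.5 mM NADPH.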

[3] = target: Luciferin 4-monooxygenase (Photinus pyralis) (UniProt P08659); experiment: Primary firefly luciferase (FLuc) qHTS assay for identification of artifact compounds. (AID 1845220); also: nearly all actives have a fitted effect of over 60% in size;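 as to activity change, negative = inhibition: series mostly up to about 54 µM; plate controls were DMSO vehicle for no effect and no enzyme for full effect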
Procedure, shortened: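 FLuc 10 nM; luciferin 10 uM; ATP 10 uM; Tris-acetate pH 7.6, Mg-acetate 10 mM; 15 min RT preincubation; 5 min reaction; luminescence.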

[4] = Primary fluorescence-based thiol-reactive (MSTI) qHTS assay for identification of artifact compounds. (AID 1845221); also: nearly all actives have a fitted effect of over 65% in size; also: potency is read from the fitted curve at half-maximal effect;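 as to activity change, negative = thiol reactive: series mostly up to about 54 µM; thiol-reactive compounds lower the probe fluorescence signal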
Procedure, shortened: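 One-hour, room-temperature, dark incubation of compound with 4 uM MSTI in PBS (pH 7.4, 2% DMSO) precedes a fluorescence read at 525 nm excitation, 598 nm emission; Hill-equation fitting yields concentration-response values.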

[5] = test system: Nanoluciferase (engineered Oplophorus gracilirostris luciferase); experiment: Primary Nanoluciferase (NLuc) qHTS assay for identification of artifact compounds. (AID 1845222);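 also: NLuc secreted into diluted conditioned medium of S16 cells; series mostly up to about 54 µM; 0% = DMSO and -100% = no enzyme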
Procedure, shortened: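 NLuc from S16 cell medium (1:55) plus test compounds, 15 min, room temperature. Luminescence after Nano-Glo (1:100) addition, 5 min.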

[6] = Primary redox qHTS assay for identification of artifact compounds. (AID 1845223);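 also: 0% = DMSO and 100% = reference compound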
Procedure, shortened: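 Redox-cycling detection via DTT (250 uM final) oxidation coupled to Amplex Red (25 uM)/HRP (250 mU/mL) in HBSS. 15 min preincubation plus 30 min after DTT, room temperature. Ex/Em 525/598 nm; 4-parameter Hill fit against DMSO and 10 uM DA3003.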

Glutathione peroxidase 1 (Homo sapiens), sequence (P07203 whole entry, looked up): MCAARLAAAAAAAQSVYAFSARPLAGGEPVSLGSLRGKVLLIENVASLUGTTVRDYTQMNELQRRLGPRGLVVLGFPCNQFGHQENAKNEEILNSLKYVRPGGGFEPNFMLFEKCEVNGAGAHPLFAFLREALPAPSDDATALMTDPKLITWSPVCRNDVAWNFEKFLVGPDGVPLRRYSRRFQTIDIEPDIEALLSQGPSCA
Phospholipid hydroperoxide glutathione peroxidase GPX4 (Homo sapiens), sequence (P36969 whole entry, looked up): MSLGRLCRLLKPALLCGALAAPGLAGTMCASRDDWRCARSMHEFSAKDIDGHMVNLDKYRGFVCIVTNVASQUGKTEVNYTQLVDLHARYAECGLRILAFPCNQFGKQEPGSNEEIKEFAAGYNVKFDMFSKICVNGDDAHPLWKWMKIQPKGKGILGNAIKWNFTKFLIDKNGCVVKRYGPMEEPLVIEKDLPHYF

CC(=O)O[C@H]1CC[C@@]2(C)C(CC[C@@H](C)[C@]23Cc2c(O)cc4c(c2O3)CN([C@@H](CCC(=O)O)C(=O)O)C4=O)C1(C)C (some centres undefined)
inactive: Potency [1] | Potency [2] | Potency [3] | Potency [4] | Potency [5] | Potency [6]

Fc1ccc2nc(CCC#Cc3ccccn3)cn2c1
inactive: Potency [1] | Potency [2] | Potency [3] | Potency [4] | Potency [5] | Potency [6]

O=C1CCC(c2ccccc2)(C2CCN(Cc3ccc(I)cc3)CC2)C(=O)N1 (centres undefined)
inactive: Potency [1] | Potency [2] | Potency [3] | Potency [4] | Potency [5] | Potency [6]

CC(=O)C1=C(C)N(c2cccc(C(F)(F)F)c2)C(=O)N[C@H]1c1ccc(C#N)nc1
inactive: Potency [1] | Potency [2] | activity change, negative = inhibition [3] -8.43% [at 11.6 µM] | activity change, negative = thiol reactive [4] 33.4% [at 11.5 µM] | activity, negative = inhibition [5] -1.73% [at 11.6 µM] | redox activity (% of DA3003) [6] -3.41% [at 11.5 µM]

COc1cc(Nc2nc3ccccc3nc2NS(=O)(=O)c2ccc(NC(=O)c3ccc(OC)c(C)c3)cc2)cc(OC)c1
active: Potency [4] 1.68 µM
inactive: Potency [1] | Potency [2] | Potency [3] | Potency [5] | Potency [6]

O=C(Nc1ccc(S(=O)(=O)C(F)(F)F)cc1)C1=CCN(c2ncccc2C(F)(F)F)CC1
inactive: Potency [1] | Potency [2] | Potency [3] | Potency [4] | Potency [5] | Potency [6]

O=C1NC2CCc3nc4ccccc4c(=O)n3C2=Nc2ccccc21 (centres undefined)
inactive: Potency [1] | Potency [2] | Potency [3] | Potency [4] | Potency [5] | Potency [6]

CC(=O)OC1C[C@]2(C)C(O)CC(C)=C[C@H](OC(=O)c3ccc(O)cc3)C2[C@]1(O)C(C)C (some centres undefined)
inactive: Potency [1] | Potency [2] | Potency [3] | Potency [4] | Potency [5] | Potency [6]

COc1cc(Nc2nc3c(s2)CCCC3c2ccc(F)cc2)ccc1-n1cnc(C)c1 (centres undefined)
active: Potency [4] 11.9 µM
inactive: Potency [1] | Potency [2] | Potency [3] | Potency [5] | Potency [6]

C=CC(C)(C)C12C=C(OC)C(=O)N3C(C(C)C)C(=O)NC31N(OC)c1ccccc12 (centres undefined)
inactive: Potency [1] | Potency [2] | Potency [3] | Potency [4] | Potency [5] | Potency [6]

CC12CCC(OC3OC(CO)C(O)C(OC4OC(CO)C(O)C(O)C4O)C3O)CC1CCC1C2CCC2(C)/C(=C3/COC(=O)C3)CCC12O (centres undefined)
inactive: Potency [1] | Potency [2] | Potency [3] | Potency [4] | Potency [5] | Potency [6]

CC1(C)CC[C@]2(C(=O)O[C@@H]3O[C@H](CO[C@@H]4O[C@H](CO)[C@@H](O)[C@H](O)[C@H]4O[C@@H]4O[C@H](CO)[C@@H](O)[C@H](O)[C@H]4O)[C@@H](O)[C@H](O[C@@H]4O[C@H](CO)[C@@H](O)[C@H](O)[C@H]4O)[C@H]3O)CC[C@]3(C)C(=CCC4[C@@]5(C)CC[C@@H](O)[C@@](C)(C(=O)O[C@@H]6O[C@H](CO)[C@@H](O)[C@H](O)[C@H]6O)C5CC[C@]43C)[C@@H]2C1 (some centres undefined)
inactive: activity, negative = inhibition [1] -10.6% [at 9.52 µM] | outcome [2] inactive [at 9.73 µM] | activity change, negative = inhibition [3] 2.91% [at 11.6 µM] | activity change, negative = thiol reactive [4] 344% [at 11.5 µM] | activity, negative = inhibition [5] 2% [at 11.6 µM] | redox activity (% of DA3003) [6] 5.34% [at 11.5 µM]

CS(=O)(=O)c1ccc([C@H](CC2CCCC2)C(=O)Nc2nccs2)cc1
inactive: Potency [1] | Potency [2] | Potency [3] | Potency [4] | Potency [5] | Potency [6]

C=C[C@@]12COC(=O)C(=C)C1[C@@H](O)[C@H](C(=C)C(=O)OC)[C@@H](OC(=O)C(=C)CO)C2 (some centres undefined)
active: Potency [4] 11.6 µM
inactive: Potency [1] | Potency [2] | Potency [3] | Potency [5] | Potency [6]

CC1(C)CCCC2(C)C=C(C(=O)O)C(O)CC12 (centres undefined)
inactive: Potency [1] | Potency [2] | Potency [3] | Potency [4] | Potency [5] | Potency [6]

Cn1ncnc1COc1nn2c(-c3cc(F)ccc3F)nnc2cc1C(C)(C)C
inactive: Potency [1] | Potency [2] | Potency [3] | Potency [4] | Potency [5] | Potency [6]

COC(=O)C1(C)c2[nH]c3ccccc3c2CCN1C(=O)CCl (centres undefined)
inactive: Potency [1] | Potency [2] | Potency [3] | Potency [4] | Potency [5] | Potency [6]

C=C1CC[C@H]2[C@@](C)(CCC(O)[C@@]2(C)CO)[C@@H]1CCC1=CCOC1=O (some centres undefined)
inactive: Potency [1] | Potency [2] | Potency [3] | Potency [4] | Potency [5] | Potency [6]

COC(=O)C1=CO[C@@H](O[C@@H]2O[C@H](CO)[C@@H](O)[C@H](O)[C@H]2O)[C@H]2[C@@H]1CC(OC)O[C@@H]2C (some centres undefined)
active: Potency [4] 10.3 µM
inactive: Potency [1] | Potency [2] | Potency [3] | Potency [5] | Potency [6]
